Bioassay records deposited in PubChem by several laboratories.
Peg3 promoter: Peg3 promoter-driven luciferase inhibitors, primary screen, cell-based, HeLa, luciferase luminescence; AID 588405, 2011; inhibition, % at 20 µM; HeLa PEG-Prom luciferase reporter, overnight; 1.7% of 360,000 active;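 active means inhibition of at least 50% at 20 µM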
KKLEB tox: cytotoxicity in KKLEB CF airway cells, primary screen, cytotoxicity control for CF NF-kB inhibitor project, cell-based, uHTS, fluorescence assay plates. KKLEB CF airway cells viability, ATPlite luminescence, overnight; active compounds read low; cells stimulated with P. aeruginosa culture filtrate. activity change (cytotoxicity), % at 5 µM. 0.36% of 360,000 active;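 active means corrected activity change at or below -50% at 5 µM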
MITF TRPM1 inh: inhibitors of MITF-dependent TRPM1 promoter reporter, primary screen, cell-based, SK-MEL-5, single point, luciferase; SK-MEL-5 TRPM1 promoter luciferase, 24 h; inhibition, % at 12.5 µM; 0.83% of 330,000 active;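 active means mean inhibition across replicates of 60% or more, whatever share of single replicates reaches that level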
CF NFkB inh: inhibitors of PAF-induced NF-kB signaling, primary screen, cell-based, GFP fluorescence, uHTS | 0.86% of 360,000 active | inhibition, % at 5 µM | KKLEB NF-kB-GFP reporter, GFP fluorescence overnight | AID 588850, 2011;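 active means at least 50% inhibition at 5 µM, scaled per plate between neutral and stimulator controls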;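 further: PAF is a Pseudomonas aeruginosa culture filtrate used as stimulus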
EBV LMP1 NFkB: EBV LMP1-driven NF-kappaB luciferase reporter inhibitors, primary screen, cell-based, luminescence, single point. 0.69% of 350,000 active. LMP1-induced NF-kappaB luciferase reporter cells. inhibition, % at 12.5 µM; in the data active means inhibition above about 41%
HIF-2a inh: HIF-2a reporter inhibitors, primary screen, luminescence, 786-0 RCC cells; 786-0 RCC cells HIF-2a reporter, luciferase luminescence, overnight; inhibition, % at 18.8 µM; 0.72% of 360,000 active;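 active means inhibition of the luminescence signal of 40% or more relative to plate controls, in a single-dose primary screen at 18.75 µM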
Hits are given with their value; - = inactive; . = no result shown; ! = not confirmed by another sample. An excerpt weighted towards active compounds, which were near 3% of everything screened.

SMILES | Peg3 promoter | KKLEB tox | MITF TRPM1 inh | CF NFkB inh | EBV LMP1 NFkB | HIF-2a inh
CC(C)CC(=O)N1CC=CC[C@@H](c2ccc(Cl)cc2)N(Cc2ccc(Cl)cc2)C(=O)[C@@H]1Cc1ccccc1 | - | - | - | - | - | -
COc1ccc(C2(c3ccc(OC)cc3)NC(=O)N(CC(=O)Nc3ccccc3C(F)(F)F)C2=O)cc1 | - | - | - | - | - | -
C=CCN(c1ccc(C(=O)Nc2ccc3c(c2)n(C)c(=O)n3C)cc1)S(C)(=O)=O | - | - | - | - | 79.8 | -
Cn1nc(C(C)(C)C)cc1C(=O)N1CCCC(c2cc(C(=O)NCc3ccccc3)no2)C1 (stereo not drawn) | - | - | . | - | . | -
Cc1cccc(C)c1NC(=O)C1(C)CSCC(=O)N1CCOc1ccccc1 (stereo not drawn) | . | . | . | . | . | -
Cc1cccc2sc(N(CCCN(C)C)C(=O)c3nc4ccccc4s3)nc12 | - | - | 73 | - | - | -
Cc1ccccc1C(=O)N1CCN(c2ccc([N+](=O)[O-])c(NCc3cccnc3)c2)CC1 | - | - | - | - | - | -
Cc1ccc(NC(=O)c2ccccc2)cc1 | - | - | - | - | - | -
Cc1cc(C)cc(C(=O)NCCC(=O)NCc2cc(=O)n(C)c(=O)n2C)c1 | - | - | - | - | 55 | -
CCN(CC)c1ccc(C(=O)NC(=S)Nc2cc(S(=O)(=O)N3CCOCC3)ccc2-n2cncn2)cc1 | - | -71 | - | - | - | -
COc1ccc(C(=O)N(C)[C@H]2C[C@H]3c4[nH]c5ccccc5c4CCN3C(=O)[C@H]2CO)cc1 | - | - | . | - | - | -
C[C@@]12C(=O)Nc3cc(F)ccc3C(=O)N1[C@H]1c3cc(Br)ccc3OC[C@@H]1[C@@H]2c1ccccc1 | 54 | - | - | - | - | -
O=C1C=C(c2ccccc2)CO1 | - | - | - | - | - | -
O=[N+]([O-])c1ccc(N/N=C/c2sc(N3CCOCC3)nc2-c2ccccc2)c(S(=O)(=O)Nc2ccc(Cl)cc2)c1 | 54 | - | 72 | - | 55 | -
Cc1cccc2sc(N(CCCN(C)C)C(=O)CCc3ccccc3)nc12 | 104 | - | - | - | - | -
CC(C)(C)NCCC(O)c1cc(C(F)(F)F)nc2c(C(F)(F)F)cccc12 (stereo not drawn) | - | - | - | - | - | -
O=C(N/N=C\C=C\c1ccc([N+](=O)[O-])o1)c1cccs1 | - | - | 83 | - | - | -
CCCCNS(=O)(=O)c1ccc(NC(=O)C(Sc2ccccc2)c2ccccc2)cc1 (stereo not drawn) | 59 | - | - | - | - | -
COc1ccc(Cl)cc1-c1cc(C(=O)NCc2cc(C(F)(F)F)cc(C(F)(F)F)c2)[nH]n1 | - | - | . | - | . | -
CC(C)c1ccc(S(=O)(=O)c2cc3cc(Br)ccc3oc2=O)cc1 | 88 | - | - | - | - | -
COc1ccc(C(N)c2csc(Nc3ccc(C(=O)NCCCO)cn3)n2)cc1 (stereo not drawn) | - | - | . | - | . | -
CCN1CCN(Cc2ccc(NC(=O)c3ccc(C)c(NC(=O)c4ccnnc4)c3)cc2C(F)(F)F)CC1 | - | - | - | - | - | -
COCCCn1c(SCC(=O)N2CCCC2=O)nc2ccccc2c1=O | - | - | . | - | - | -
CCOC(=O)c1sc(N(Cc2ccccc2)C(=O)COC(=O)c2ccc(O)cc2)nc1C | - | - | - | - | 53 | -
CCOC(=O)c1nnn(-c2ccc([N+](=O)[O-])cc2[N+](=O)[O-])c1C | - | - | 77.2 | - | - | -
SMILES | Peg3 promoter | KKLEB tox | MITF TRPM1 inh | CF NFkB inh | EBV LMP1 NFkB | HIF-2a inh
COCc1cccc(-c2csc(C(C)(O)c3ccc(OC)cc3)n2)c1 (stereo not drawn) | - | - | . | - | . | -
COc1cccc(CN2CCC2(C)C(=O)Nc2ccc(C)c(O)c2)c1F (stereo not drawn) | - | - | . | - | . | -
CCOc1ccc(-n2c(C)c(C(=O)OC)c3cc(O)ccc32)cc1 | - | - | - | - | - | -
O=C(c1ccc(-c2ccc([N+](=O)[O-])cc2)o1)N1CCCCCCC1 | 105 | - | - | - | - | -
O=C(O)CCC(=O)c1ccc2c(c1)OCCO2 | - | - | - | - | - | -
CN(C)CCCNc1nc2cc(-c3ccsc3)sc2c(=O)n1C | - | - | . | - | . | -
CCCCC1C(=O)CC[C@H]2[C@@H]1CC(=O)[C@@H]2C/C=C\CCCC(=O)O (stereo partly drawn) | - | -100.5 | - | - | - | -
CC[N+](C)(C)CC/C=C1/c2ccccc2Sc2ccc(Cl)cc21 | - | - | . | - | . | -
O=C(Nc1ccc2c(c1)OCO2)c1cc(-c2cccc(O)c2)on1 | - | - | - | - | - | -
Cc1cc([N+](=O)[O-])nn1Cc1ccc(C(=O)N/N=C/c2ccc(O)cc2O)cc1 | 56.2 | - | - | - | - | -
O=C(COC(=O)CNC(=O)C1CCCCC1)Nc1cc(C(F)(F)F)ccc1Cl | - | - | - | - | - | -
CC(=O)OCC(=O)C1(O)CCC2C3CCC4=CC(=O)C=CC4(C)C3C(=O)CC21C (stereo not drawn) | - | - | - | - | - | -
CCN(CC(=O)NCc1ccc(F)cc1)CC(=O)Nc1cc(S(=O)(=O)N(C)C)ccc1C | - | - | - | - | 44 | -
CC1CCCC(NC(=O)COC(=O)c2sc3ccccc3c2Cl)C1C (stereo not drawn) | - | - | - | - | - | -
CC12C=CC(=O)C=C1CCC1C2C(=O)CC2(C)C1CCC2(O)C(=O)CO (stereo not drawn) | - | - | - | - | - | -
CC(C)CC(=O)Nc1cccc(-c2csc(-c3ccccc3)n2)c1 | - | - | - | - | 66.6 | -
CN1CCN(C(c2ccc(Br)cc2)c2cc(Cl)c3cccnc3c2O)CC1 (stereo not drawn) | - | - | - | - | - | 50
O=C1C[C@@H]2c3c(cccc3CN1Cc1ccccc1Br)C[C@@H](O)[C@H]2O | - | - | - | - | - | -
O=c1[nH]c(C2CCN(S(=O)(=O)c3ccccc3F)CC2)nc2c1nnn2Cc1ccc2c(c1)OCCO2 | 60 | - | - | - | - | -
COC(=O)C1=C(O)/C(=C\c2ccc(CNC(=O)C(=O)Nc3ccc(C)cc3)o2)N=C1C | - | - | - | - | - | -
C=CCC[C@@H](Cc1ccc(F)cc1)C(=O)OC[C@H](Cc1c[nH]c2ccccc12)NC(=O)[C@H](CC=C)CC(=O)N(CCO)Cc1ccccc1 | 64.4 | - | - | - | - | -
CC(C)(C)c1ccc(OC(=O)Nc2ccc(O)c(C(=O)O)c2)cc1 | - | - | - | - | - | 69.1
CCCCn1c(N)c(N(CCC)C(=O)C2CCCC2)c(=O)[nH]c1=O | - | - | - | - | - | -
